Reference: PubChem BioAssay (NCI)
The panel holds about 79,000 compounds, 15% with a hit somewhere; the sample as a whole holds those more often. Active and inactive are the calls of the source. Rule as the data show it: active = growth inhibition above about 70%; inactive = the rest.

Tests used:
[1] = NCI Yeast Anticancer Drug Screen. Data for the rad50 strain (AID 155);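 also: 0% = growth of vehicle-only cultures of the same strain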; conditions: S. cerevisiae rad50 strain growth inhibition; at 50.0 µM; active compounds read high
Summary of the method: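 Relative growth inhibition (compound vs vehicle) was measured in yeast with a defined repair-gene alteration.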

[2] = NCI Yeast Anticancer Drug Screen. Data for the mec2-1 strain (AID 157); conditions: S. cerevisiae mec2-1 strain, at 50.0 µM, active compounds read high
Summary of the method: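 Each compound was tested on mec2-1 yeast, a strain altered in DNA damage repair or cell cycle control. Growth inhibition is reported relative to vehicle.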

[3] = NCI Yeast Anticancer Drug Screen. Data for the sgs1 mgt1 strain (AID 161);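 also: 0% = growth of cultures given vehicle only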; conditions: S. cerevisiae sgs1 mgt1 strain, at 50.0 µM, active compounds read high
Summary of the method: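 Genetically altered yeast, compound exposure, growth inhibition relative to vehicle.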

[4] = NCI Yeast Anticancer Drug Screen. Data for the cln2 rad14 strain (AID 165);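 also: 0% = growth equal to vehicle treated cultures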; conditions: S. cerevisiae cln2 rad14 strain, at 50.0 µM, active compounds read high
Summary of the method: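 Test compounds were added to cln2 rad14 yeast cultures; inhibition of growth was then determined by comparison with vehicle treatment.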

[5] = NCI Yeast Anticancer Drug Screen. Data for the bub3 strain (AID 167); conditions: S. cerevisiae bub3 mutant strain, at 50.0 µM, active compounds read high
Summary of the method: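 Screening used yeast with an engineered genetic alteration affecting cell cycle control. Compound-exposed cultures were compared with vehicle cultures, and reduced growth was taken as inhibition.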

[6] = NCI Yeast Anticancer Drug Screen. Data for the mlh1 rad18 strain (AID 175); conditions: S. cerevisiae mlh1 rad18 strain growth inhibition; at 50.0 µM; active compounds read high
Summary of the method: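 Inhibition values reflect reduced growth of mutant yeast versus vehicle-treated controls following compound exposure; the mutations affect DNA damage repair.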

Measured: growth inhibition

Cc1cc(C)cc(OP(=O)(Oc2cc(C)cc(C)c2)Oc2cc(C)cc(C)c2)c1
inactive: [1] -13.3% | [2] -24.6% | [3] 5.45% | [4] -3.65% | [5] 1.7% | [6] -5.25%

CC(NC(=O)c1c(O)[nH]c(=S)[nH]c1=O)c1ccc([N+](=O)[O-])cc1 (stereo unspecified)
inactive: [1] 17.9% | [2] 13.8% | [3] 35.8% | [4] 19.4% | [5] 12.1% | [6] 14.6%

NCCc1c[nH]c2ccccc12
inactive: [1] 10.8% | [2] -3.3% | [3] -15.8% | [4] 9% | [5] -0.75% | [6] -12.8%

O=S(=O)(F)c1ccccc1S(=O)(=O)Cl
inactive: [1] 11.7% | [2] -2.55% | [3] 15.6% | [4] 16.4% | [5] 12.4% | [6] 21.6%

[Cl][Hg][c]1ccccc1N=Nc1ccccc1
active: [1] 91.7% | [2] 98.5% | [3] 94.4% | [4] 97% | [5] 98% | [6] 94.5%

O[C@H]1[C@H](O)[C@@H](O)CN2CC[C@H](O)[C@H]12
inactive: [1] -25.9% | [2] -24.1% | [3] -18.1% | [4] -4.1% | [5] -9.05% | [6] -24.6%

COc1cc(/C=C(\C)[N+](=O)[O-])cc(OC)c1
inactive: [1] 18.9% | [2] 16.1% | [3] 34% | [4] 58.2% | [5] 64.7%
active: [6] 86.3%

CCNC(=O)Oc1c(Cl)cc(S(=O)(=O)F)cc1Cl
inactive: [1] 43.6% | [2] 22.8% | [3] 32.1% | [4] 12.5% | [5] 16% | [6] 26.4%

O=C1NC(=O)C(F)(n2cc(F)c(=O)[nH]c2=O)C(O)N1 (stereo unspecified)
inactive: [1] -47.8% | [2] -31.3% | [3] -10.2% | [4] -40% | [5] -13.4% | [6] -54.9%

C=C(C)CNC1=C(C)C(=O)C2=C(C1=O)[C@H](COC(N)=O)[C@]1(OC)[C@@H]3N[C@@H]3CN21
active: [6] 74.7%
inactive: [1] 5.15% | [2] -9.35% | [3] 13.3% | [4] 23.9% | [5] 19.4%

O=c1[nH]c2ccc([As](O)O)cc2[nH]1
inactive: [1] -14.8% | [2] -14.9% | [3] -4.9% | [4] -17.8% | [5] -8.25% | [6] 0.75%

Cc1ccc2c(c1)Cc1ccccc1-2
inactive: [1] 22.9% | [2] -17.2% | [3] 16.9% | [4] 23.7% | [5] 10.2% | [6] 34.9%

CCC(=O)NCC1CCCN2CCCCC12 (stereo unspecified)
inactive: [1] -4.55% | [2] -8.35% | [3] -18.5% | [4] 2.65% | [5] 6.95% | [6] -22%

CN(C)C(=S)Oc1ccc(Cl)cc1S(=O)(=O)F
inactive: [1] 53.6% | [2] 14.2% | [3] 32.4% | [4] 20.4% | [5] -6.7% | [6] 9.6%

O=C(N/N=C/c1cc(Cl)cc(Cl)c1[O-])c1ccccc1O.O=C(N/N=C/c1cc(Cl)cc(Cl)c1[O-])c1ccccc1O.[Ni+2]
inactive: [1] -8.75% | [2] -15.8% | [3] -14.8% | [4] -41.2% | [5] 6.9% | [6] -17.1%

CC(Cl)CN(CC(C)Cl)c1ccc2c(c1)Cc1cc([N+](=O)[O-])ccc1-2 (stereo unspecified)
inactive: [1] 10.3% | [2] 5.7% | [3] 33.7% | [4] 25.9% | [5] 4.5% | [6] 12.7%

CC12CCC3C(CCC4=CC(O)CCC43C=O)C1(O)CCC2c1ccc(=O)oc1 (stereo unspecified)
inactive: [1] 7.15% | [2] -35% | [3] 18.1% | [4] 15.2% | [5] -11.2% | [6] 5.05%

O=[N+]([O-])c1ccc(O)c(C=NCCN=Cc2cc([N+](=O)[O-])ccc2O)c1.[Ni+2]
inactive: [1] -30.6% | [2] 5.8% | [3] -3.9% | [4] -56.6% | [5] -3.8% | [6] -22.4%

CC1NC1(c1ccccc1)n1ccnc1 (stereo unspecified)
inactive: [1] 13.4% | [2] -18.1% | [3] 5.8% | [4] -14.5% | [5] 11.4% | [6] 3.4%

O=C(NCC(O)CO)c1c([N+](=O)[O-])ccc(N(CCCl)CCCl)c1[N+](=O)[O-] (stereo unspecified)
inactive: [1] -11.2% | [2] -9.85% | [3] -0.45% | [4] 1.45% | [5] -19.1% | [6] 21%

O=C([O-])c1ccccc1[SH2+].[Cr+3].[NH-]CC[NH-].[NH-]CC[NH-].[O-][Cl+3]([O-])([O-])O
inactive: [1] 11.9% | [2] -1.95% | [3] -11.8% | [4] -19.4% | [5] 1.35% | [6] -26.4%

Cc1ncc([N+](=O)[O-])n1C(C)C(=O)Nc1ccc(N(CCCl)CCCl)cc1 (stereo unspecified)
inactive: [1] -6.2% | [2] 10.3% | [3] 3.5% | [4] -2.3% | [5] -4.65% | [6] 13.2%

O=P(OCCCl)(OCCCl)OCCCl
inactive: [1] -12.1% | [2] -19.4% | [3] -19.2% | [4] -54.6% | [5] 0.15% | [6] -5%

O=[C-]C(F)(F)F.[C-]#[O+].[C-]#[O+].[C-]#[O+].[Mo].[c-]1[c-][c-][cH-][c-]1
inactive: [1] 5.2% | [2] 13.3% | [3] 0.8% | [4] 25.9% | [5] 21.4% | [6] 7.05%

COc1cc2c(cc1O)-c1c(OC)c(O)cc3c1C(C2)N(C)CC3 (stereo unspecified)
inactive: [1] -20.6% | [2] -22.4% | [3] -22.6% | [4] -16.4% | [5] -24.4% | [6] -46.9%

COc1ccc(C(CC(=O)O)CC(=O)c2ccc(N(CCCl)CCCl)cc2)cc1 (stereo unspecified)
active: [4] 74.7% | [5] 87.3%
inactive: [1] 54% | [2] 22.7% | [3] 24.8% | [6] 68.5%

CCC(Cl)COP(=O)(OCC(Cl)CC)C(CC)OP(=S)(OCC(Cl)CC)OCC(Cl)CC (stereo unspecified)
active: [4] 94.8%
inactive: [1] 16.6% | [2] 11.3% | [3] 65.7% | [5] 57.5% | [6] 20.9%

Cc1cccc(NC(N)=S)c1
inactive: [1] 11.6% | [2] 1.55% | [3] 5.65% | [4] -4.35% | [5] -8.15% | [6] 8.35%

N#CCN(CC#N)[N+](=O)[O-]
inactive: [1] 6.8% | [2] -4.95% | [3] -14.2% | [4] -6% | [5] -26.3% | [6] 0.4%

[N-]=[N+]=NC(=O)Nc1ccccc1F
inactive: [1] -6.4% | [2] -1.1% | [3] -14.6% | [4] -19.3% | [5] -19.6% | [6] 16.1%

CC1(C)N=C(N)N=C(N)N1c1ccc(CCC(=O)Nc2ccc(S(=O)(=O)F)cc2)cc1
inactive: [1] 27.6% | [4] -28.8% | [5] -0.55% | [6] 54.1%
active: [2] 87.3% | [3] 76.8%

COc1ccc(C(=O)/C=C/c2ccccc2)cc1
inactive: [1] 2.05% | [2] -7.25% | [3] 30.1% | [4] 2.45% | [5] 42.4% | [6] 19.4%

O=P1(N(CCCl)CCCl)Oc2ccc(Cl)cc2Sc2c(ccc(Cl)c2Cl)O1 (stereo unspecified)
inactive: [1] 43.5% | [2] 7.9% | [3] 40.5% | [4] 40.5% | [5] 35.4% | [6] 46.7%

Cc1ccccc1-n1c(C)nc2ccccc2c1=O
inactive: [1] -29.3% | [2] -30.7% | [3] -1.35% | [4] 11.6% | [5] 1.5% | [6] -20.7%

[C-]#[O+].[C-]#[O+].[C-]#[O+].[C-]#[O+].[Cr].c1ccc(P(CCP(CCP(c2ccccc2)c2ccccc2)c2ccccc2)CCP(c2ccccc2)c2ccccc2)cc1 (stereo unspecified)
inactive: [1] 20.7% | [2] 23.2% | [3] 29.2% | [4] 16.8% | [5] 21.4% | [6] 31.6%

COc1ccc2c(c1OC(C)=O)-c1cc(OC(C)=O)cc3c1C(C2)NCC3 (stereo unspecified)
inactive: [1] 11.7% | [2] -4% | [3] -5.7% | [4] 6.65% | [5] 1.9% | [6] 4.4%
